Bioassay records (PubChem)
Sampled rows, rich in hits. Any-hit rate of the full collection: about 19%.
DT40 TDP1 no CPT = qHTS for Inhibitors of human tyrosyl-DNA phosphodiesterase 1 (TDP1): qHTS in cells in absence of CPT; Potency, µM (top dose mostly 46.2 µM), most hits filed as inhibitors; DT40 Tdp1-/- hTDP1 cells, no CPT, ATP luminescence, 48 h; 15% of 420,000 active; AID 686978, 2013; further: nearly all actives have a fitted effect of over 55% in size
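Compound effects on proliferation are scored in DT40 Tdp1-/-;hTDP1 cells in the absence of CPT. ATP levels (CellTiter-Glo luminescence) are recorded after a ≥48 hr, 37 °C incubation.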
IL-1B inflam inh = inflammasome signaling inhibition, IL-1 beta readout | THP-1 LPS/ATP IL-1B secretion, AlphaLISA, 16 h; active compounds read low | activity change, % at 57.5 µM | 4.7% of 360,000 active | AID 743279; in the data active means activity change below about -50%; inconclusive means mostly about -30% to -49%
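Secreted IL-1B measured by AlphaLISA bead assay after 16 h compound exposure of THP-1 cells; compounds (final up to 57.5 uM) added 1 h before LPS (250 ng/mL) and ATP (1.25 mM) stimulation; lower signal means less secretion.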
TDP1 cell CPT = DT40-hTDP1 cell growth loss with CPT; 12% of 420,000 active; Potency, µM (series often up to 46.2 µM), most hits filed as inhibitors; chicken DT40 Tdp1-/-;hTDP1 cells + 20 nM CPT, ATP luminescence, 48 h; further: nearly all actives have a fitted effect of over 55% in size
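Chicken DT40 Tdp1-/- cells stably complemented with human TDP1 were seeded at 400 cells/well in medium containing 20 nM camptothecin, exposed to pin-transferred compounds, and grown at 37 °C for at least 48 hr. Viability was read as ATP luminescence.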
HT1080 IDH1KD tx = HT-1080 IDH1 knockdown cell toxicity (counter line). HT-1080 IDH1 knockdown viability, ATP luminescence, 48 h. AID 686971. 2% of 360,000 active. Potency, µM (top dose mostly 46.1 µM), usual class: cytotoxic
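% activity derives from luminescence (CellTiter-Glo), normalised to DMSO and no-cell wells. HT-1080-IDH1KD cells, 750/well, had 48 h compound exposure at 37 °C.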
HT1080NT lethal = kills 2HG-producing HT-1080-NT fibrosarcoma cells; HT-1080-NT fibrosarcoma viability, CellTiter-Glo ATP luminescence, 48 h; Potency, µM (top dose mostly 46.1 µM), usual class: cytotoxic; 1.6% of 360,000 active; AID 686970;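 further: NT is the 2HG producing partner of a matched IDH1 knockdown line; nearly all actives have a fitted effect of over 55% in size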
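HT-1080-NT fibrosarcoma cells (2HG-overproducing), 750 cells/well in RPMI with 5% FBS, dosed after 2 h and incubated 48 h at 37C. CellTiter-Glo luminescence normalized to DMSO and no-cell wells; concentration-response curves fitted and classed.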
A number is an active result; 0 = inactive; ? = inconclusive; - = not tested or not shown; ! = a repeat was not active; [ ] = another dose, or the depositor's remark. Unless noted, the call rests on the fitted dose curve; in most records, active means well fitted curve in the direction sought with a large enough effect; inconclusive means small, poorly fitted or top-dose-only effect, or another doubt; inactive means no such curve, though single readings can be large; an effect the other way counts as inactive or inconclusive.

SMILES	DT40 TDP1 no CPT	IL-1B inflam inh	TDP1 cell CPT	HT1080 IDH1KD tx	HT1080NT lethal
Fc1ccc(-n2ncc3c(NC4CCCCCC4)ncnc32)cc1	23µM	-	23µM	-	-
CCOC(=O)COc1cc(-n2c(=S)[nH]c3cc(OC)c(OC)cc3c2=O)c(Cl)cc1Cl	?	0	0	0	0
CCOC(=O)N1CCN(C(=O)c2oc3ccc(S(=O)(=O)N4CCOCC4)cc3c2C)CC1	0	0	0	0	0
CCOc1ccccc1CN(CCc1ccc2c(c1)OCO2)Cc1cccc(OC)c1OC	16µM	-	18µM	-	-
O=C(COc1ccc(Cl)cc1)N1N=C(c2cccs2)CC1c1ccco1 (stereo not given)	16µM	0	26µM	0	0
Cc1ccnc(NS(=O)(=O)c2ccc(NC(=O)c3nc(SC(C)C)ncc3Cl)cc2)n1	?	-	0	-	-
CN1CCN(CCCNC(=O)c2cc3c(-c4ccc(Cl)cc4)nn(C)c3s2)CC1	?	?	0	0	?
COC(=O)C[C@@H]1C[C@H]2c3cc(NC(=O)Nc4ccccc4F)ccc3O[C@H]2[C@H](CO)O1	0	0	0	0	0
Cc1ccc2nc(C)c(Cl)c(=O)n2c1	0	0	0	0	0
OC(C[n+]1ccccc1Cl)c1ccccc1 (stereo not given)	0	-	0	-	-
COc1cccc(CN(C)CCCn2cnc3c(SC)ncnc32)c1	0	0	0	0	0
CCn1cc(C(=O)NCCCN(C)c2ccccc2)c(=O)c2cc(S(=O)(=O)N(C)C)ccc21	?	0	16.4µM	0	0
CN=C(NC)NCc1ccccc1	0	-	0	-	-
CC1(CNC(=O)C(=O)NCC2(C)CO2)CO1 (stereo not given)	1.6µM	0	0.82µM	0	0
Cc1cc(C)n(CC(=O)Nc2ccc(F)c(F)c2)c(=O)c1C#N	0	-	0	-	-
COc1ccc2c(c1)OC(C)CN(CCC(=O)NCC1OCCc3ccccc31)C2 (stereo not given)	0	-	0[9.04 µM]	-	-
COc1cc(CNc2ccc(S(N)(=O)=O)cc2)ccc1OCC(=O)NC1CCCCC1	0	0	0	0	0
Cc1cccc(S(=O)(=O)N(C)C[C@@H]2OCc3cn(nn3)CCCC(=O)N([C@H](C)CO)C[C@H]2C)c1	?	0	0	0	0
CCCCCCCCCCOC(=O)Cn1c(COc2ccccc2OC)[n+](C)c2ccccc21	1.3µM	-91.2	1.03µM	20.6µM	14.6µM
Nc1ncnc2c1ncn2[C@@H]1O[C@H](C(=O)Nc2ccc(Oc3ccccc3)nc2)[C@@H](O)[C@H]1O	0	0	0	0	0
Cc1ccc2oc(C(=O)Nc3ccc(S(=O)(=O)Nc4nc(C)cc(C)n4)cc3)cc(=O)c2c1	0	-	0	-	-
COc1ccccc1-c1cn[nH]c1-c1ccc(OCc2ccc([N+](=O)[O-])cc2)cc1O	0	0	0	0	?
CCC1C(=O)NCCN1Cc1ccc2c(c1)CN(Cc1cccc(OC)c1OC)CCO2 (stereo not given)	0	-	0.73µM	-	-
CCOC(=O)N1CCN(C(=O)c2oc3ccc(S(=O)(=O)N4CCCCCC4)cc3c2C)CC1	13µM	0	14.6µM	0	0
CC1CCN(c2oc(-c3ccc(COc4ccccc4)o3)nc2C#N)CC1	10µM	-	21µM	-	-
SMILES	DT40 TDP1 no CPT	IL-1B inflam inh	TDP1 cell CPT	HT1080 IDH1KD tx	HT1080NT lethal
COc1ccc2c(c1OC)C(=O)OC2C1c2c(cc3c(c2OC)OCO3)CCN1C (stereo not given)	18µM!	0	?	0	?
COc1ccc(OCC(O)Cn2c(=N)n(Cc3ccccc3)c3ccccc32)cc1 (stereo not given)	6.5µM	-97	?	11µM	?
O=C(OCN1C(=O)c2ccccc2C1=O)c1cccc(OC(F)F)c1	0	0	0	0	0
COc1cccc(CNC(=O)c2cc3ccc4cccnc4c3[nH]2)c1	0	-	0	-	-
[N-]=[N+]=Nc1nc2c(N)ncnc2n1C1OC(CO)C(O)C1O (stereo not given)	0.58µM	-	0.41µM	-	-
O=C(O)C1CCN(C(=O)CSc2nnc3ccccn23)CC1	0	0	0	0	0
CCN(CC(=O)Nc1ccc(OC)cc1)C(=O)CN1C(=O)NC(C)(c2ccc3ccccc3c2)C1=O (stereo not given)	?	?	?	0	0
Cc1ccc(C(=O)CCNc2ccc(Br)cc2)o1	13µM	0	13µM	0	0
COc1ccc(S(=O)(=O)NCC2CCCN(C(=O)CCSC)C2)cc1 (stereo not given)	0	0	0	0	0
Cc1cc(NCc2ccccc2)c2ccccc2n1	20.6µM	?	20.6µM	0	0
COCCNC(=O)c1cccc2c(-c3ccnn3C)coc12	?	0	?	0	0
CCN(CC)S(=O)(=O)c1ccc2c(c1)N(CC(=O)N(C)Cc1ccccc1)C(=O)CO2	26µM	-	?	-	-
